For 30 compounds, inhibition results are on record in PubChem BioAssay AID1626 (SRMLSC, 2009).

About 2,000 (0.91%) of roughly 220,000 compounds were called active. Another 2% or so got no clear call; they are omitted. No stated cut-off is given here; in the data, inconclusive means inhibition above about 80% without an active follow-up result; inactive means below that; test concentration not stated here. The list is a sample of the results. Results with a measured potency or affinity are listed apart.

The test can be described thus: M. tuberculosis H37Rv growth inhibitors, H37Rv strain (AID 1626).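 Further: bacteria incubated seven days before Alamar blue readout; 0% = bacteria only wells and 100% = bacteria with antibiotic wells.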 Particulars: active compounds read high, concentration not given here.
Regarding `COc1ccccc1NC(=O)c1[nH]c(C)c(C(C)=O)c1C`, the inhibition was -2.28% (inactive). For `Cc1nc(-c2ccccc2)sc1C1(C)CC(c2ccc([N+](=O)[O-])cc2)=NO1` (stereo not given), the inhibition was -6.22% (inactive). As for `Brc1ccccc1-c1nnc(SCc2nc3ccccc3s2)o1`, the inhibition is 36% (inactive). In the case of `CCN(CC)S(=O)(=O)c1cccc(-c2nnc(SCc3nc4ccccc4s3)o2)c1`, the inhibition was 2.86% (inactive). Take `COc1ccc(/C=C/C(=O)c2ccc(NC(=O)c3cccs3)cc2)cc1OC`: the inhibition is 5.93% (inactive).

As to `C/C(=N\NC(=O)CC(C)C)c1ccc(Cl)c(Cl)c1`, the inhibition is -0.71% (inactive). For `COc1ccc(CNCC(O)(c2ccccc2)c2ccc(Cl)cc2)cc1` (stereo not given), the inhibition was -0.19% (inactive). In the case of `OC(CNCc1ccc(Cl)cc1)(c1ccccc1)c1ccc(F)cc1` (stereo not given), the inhibition is -2.55% (inactive). For `Cc1ccc(S(=O)(=O)Nc2c(C)nn(C)c2C)cc1` the value was -3.98% (inactive). Take `Cc1cc(C)n(C(=O)CCC(=O)Nc2ccc(C)c(C)c2)n1`: the inhibition is -4.23% (inactive).

As for `Cc1[nH]c2ccccc2c1NC(=O)CN1CCN(c2cccc(C(F)(F)F)c2)CC1`, the inhibition is 8.35% (inactive). For `COc1ccc(-c2ncnc(C(F)(F)F)c2-c2csc(C)n2)c(O)c1` the value was -3.59% (inactive).

On to `Nc1ccc(OCc2ccccc2)cc1`, for which the inhibition is 78.2% (inactive). Turning to `O=C(NCc1ccco1)c1ccc(COc2ccc(Cl)cc2)cc1`, the inhibition is 15.4% (inactive).

In the case of `O=c1c(C(c2ccc(Cl)cc2)c2c(O)nc3n(c2=O)CCCS3)c(O)nc2n1CCCS2`, the inhibition was -3.6% (inactive). `Cc1sc2nc3n(c(=O)c2c1C)CCCS3`: the inhibition is -3% (inactive).

As to `O=c1c2ccccc2nc2n1CCCS2`, the inhibition was -15.7% (inactive). With `N#Cc1c(-c2ccc(Cl)cc2)nc2n(c1=O)CCCS2`, the inhibition was -3.54% (inactive).

With `COc1ccc(C(=O)NCCNc2ccccc2[N+](=O)[O-])cc1`, the inhibition is -4.94% (inactive). Turning to `O=C(COC(=O)Cn1cnc2ccccc21)NCCc1ccc(Cl)cc1`, the inhibition was -3.57% (inactive).

Regarding `Cc1cccc(CN2C(=O)[C@H]3Cc4c([nH]c5ccccc45)C(C)(C)N3C2=O)c1`, the inhibition is 17.7% (inactive). In the case of `CC1(C)c2[nH]c3ccccc3c2C[C@@H]2C(=O)N(Cc3ccccc3)C(=O)N21`, the inhibition was 2.35% (inactive). For the compound `C=CCn1c(=O)c2c(C)c(C)sc2n2c(Nc3ccccc3)nnc12`, the inhibition was -3.44% (inactive). `O=C(CNc1cccc(Cl)c1)NNC(=S)NCc1ccccc1`: the inhibition is -0.97% (inactive). Turning to `COC(=O)/C=c1/sc2n(c1=O)CCN=2`, the inhibition was -5.21% (inactive). In the case of `CSc1ccc(CN2CCCC(CO)(Cc3ccccc3)C2)cc1` (stereo not given), the inhibition is -4.33% (inactive). As to `CCn1cnc2sc(C(=O)O)c(C)c2c1=O`, the inhibition is -6.48% (inactive). In the case of `CCn1cnc2sc(C(=O)Nc3ccccc3OC)c(C)c2c1=O`, the inhibition was 2.12% (inactive). As for `Cc1c(C(=O)O)sc2ncn(C)c(=O)c12`, the inhibition was -6.12% (inactive). For `Cc1ccc(OCCn2cnc3sc(C(N)=O)c(C)c3c2=O)cc1` the value was 11.2% (inactive).
